From PubChem BioAssay (Tox21)
Inconclusive results are not listed. Active and inactive are the calls of the source. Unless noted, calls come from the whole dose curve.

Columns and labels:
[1] = qHTS assay to identify small molecule antagonists of the vitamin D receptor (VDR) signaling pathway - cell viability counter screen (AID 743225; active = well fitted curve in the direction sought with a large enough effect in the repeat runs; an effect the other way counts as inactive or inconclusive; note: % is set by controls: 0 for no effect and ±100 for the full control effect; nearly all actives have a fitted effect of over 50% in size); details: VDR-bla HEK293T viability, CellTiter-Glo luminescence, 16 h; series mostly up to 61 µM
How it was run: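 Compounds were pinned onto VDR-bla HEK 293T cells together with 1-alpha,25-dihydroxyvitamin D3 at 3 nM final. After 16 h at 37C and 5% CO2 plus the reporter readout, cell viability was measured by CellTiter-Glo luminescence (30 min, room temperature).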

[2] = qHTS assay to identify small molecule agonists of the NFkB signaling pathway - cell viability counter screen (AID 1159515); details: NFkB-bla ME-180 viability, CellTiter-Glo luminescence, 5 h; series mostly up to 61 µM; note: % is set by controls: 0 for no effect and ±100 for the full control effect; nearly all actives have a fitted effect of over 55% in size
How it was run: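 Plate 2,000 NFkB-bla ME-180 cells/well; incubate overnight. Add compounds, 5 hr at 37 C. Add FRET substrate, 1.5 hr RT. Add CellTiter-Glo, 30 min RT; read luminescence.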

[3] = qHTS assay to identify small molecule agonists of the endoplasmic reticulum stress response signaling pathway (AID 1159516; active = well fitted activation curve with a large enough effect in the signal ratio in the repeat runs, not every such curve was filed as active; the % refers to the signal ratio; note: % is set by controls: 0 for no effect and ±100 for the full control effect); details: ESRE-bla HeLa, ER stress beta-lactamase reporter, 5 h; series mostly up to 61 µM
How it was run: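 Beta-lactamase expression from the ER stress response element in HeLa reporter cells is quantified with the LiveBLAzer B/G FRET substrate, read at 405 nm excitation after 2 hr at room temperature, following 5 hr compound treatment at 37 C.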

[4] = qHTS assay to identify small molecule antagonists of the retinoid-related orphan receptor gamma (ROR-gamma) signaling pathway - cell viability counter screen (AID 1159520; active = well fitted curve in the direction sought with a large enough effect in the repeat runs; an effect the other way counts as inactive or inconclusive; note: % is set by controls: 0 for no effect and ±100 for the full control effect; nearly all actives have a fitted effect of over 50% in size); details: Tet-on RORgamma CHO cells viability, ATP luminescence, 16 h; series mostly up to 92.4 µM
How it was run: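 Tet-on ROR gamma CHO cells (1,000/well) were plated 4 hr, given compounds in DMSO for 2 hr at 37 C, then induced with 1 uM final doxycycline for 16 hr. Viability was read as ATP by CellTiter-Glo luminescence after 30 min.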

[5] = target: Nuclear receptor ROR-gamma (Homo sapiens) (UniProt P51449); assay: qHTS assay to identify small molecule antagonists of the retinoid-related orphan receptor gamma (ROR-gamma) signaling pathway (AID 1159521; active = well fitted curve in the direction sought with a large enough effect in the repeat runs; an effect the other way counts as inactive or inconclusive;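 note: CHO cells with doxycycline inducible ROR-gamma driving an RORE luciferase reporter; top concentration of the series differs between compounds; % is set by controls: 0 for no effect and ±100 for the full control effect; nearly all actives have a fitted effect of over 50% in size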); details: Tet-on RORgamma CHO cells, RORE-luciferase, 16 h; series mostly up to 92.4 µM
How it was run: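 Test compounds were applied to Tet-on RORγ CHO cells 2 h ahead of doxycycline hyclate (1 uM final). Luciferase reporter activity was quantified by luminescence after 16 h at 37 C and 5% CO2.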

[6] = qHTS assay to identify small molecule agonists of the AP-1 signaling pathway (AID 1159526); details: ME-180 AP-1-bla reporter, beta-lactamase FRET ratio, 5 h; series mostly up to 76.8 µM; note: % is set by controls: 0 for no effect and ±100 for the full control effect
[7] = target: Retinoic acid receptor RXR-alpha (Homo sapiens) (UniProt P19793); assay: qHTS assay to identify small molecule agonists of the RXR signaling pathway (AID 1159527); details: HEK293T RXRa-UAS-bla, beta-lactamase ratio, 16 h; series mostly up to 76.8 µM; note: % is set by controls: 0 for no effect and ±100 for the full control effect; nearly all actives have a fitted effect of over 35% in size
How it was run: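 Using 9-cis retinoic acid as the reference agonist, chemicals were tested in HEK 293T cells […] for 16 hr; substrate loading lasted 2 hr at room temperature.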

[8] = qHTS assay to identify small molecule agonists of the RXR signaling pathway - cell viability counter screen (AID 1159529; active = well fitted curve in the direction sought with a large enough effect in the repeat runs; an effect the other way counts as inactive or inconclusive; note: % is set by controls: 0 for no effect and ±100 for the full control effect; nearly all actives have a fitted effect of over 50% in size); details: RXR-alpha-bla HEK293T viability, CellTiter-Glo, 16 h; series mostly up to 76.8 µM
How it was run: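 Compounds dissolved in DMSO were pinned onto HEK 293T cells carrying a beta-lactamase reporter under RXR-alpha control and incubated 16 hr. Cytotoxicity was then quantified by CellTiter-Glo luminescence.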

[9] = qHTS assay to identify small molecule agonists of the AP-1 signaling pathway - cell viability counter screen (AID 1159525); details: ME-180 (cervical carcinoma) AP-1-bla cells viability, ATP luminescence, 5 h; series mostly up to 76.8 µM; note: nearly all actives have a fitted effect of over 55% in size
How it was run: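 Each titration point was normalised to DMSO and tetra n-octyl ammonium bromide controls. The read was Cell Titer Glo luminescence after 30 min at RT, following 5 h compound exposure of ME-180 AP-1-bla cells at 37 °C.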

[10] = qHTS assay to identify small molecule agonists of the endoplasmic reticulum stress response signaling pathway - cell viability counter screen (AID 1159517); details: ESRE-bla HeLa viability, CellTiter-Glo luminescence, 5 h; series mostly up to 61 µM
How it was run: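 Cpd-treated ESRE-bla HeLa (5 hr, 37 C) → LiveBLAzer 2 hr RT → CellTiter-Glo 30 min RT → luminescence.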

Retinoic acid receptor RXR-alpha (Homo sapiens), sequence (P19793 whole entry, looked up): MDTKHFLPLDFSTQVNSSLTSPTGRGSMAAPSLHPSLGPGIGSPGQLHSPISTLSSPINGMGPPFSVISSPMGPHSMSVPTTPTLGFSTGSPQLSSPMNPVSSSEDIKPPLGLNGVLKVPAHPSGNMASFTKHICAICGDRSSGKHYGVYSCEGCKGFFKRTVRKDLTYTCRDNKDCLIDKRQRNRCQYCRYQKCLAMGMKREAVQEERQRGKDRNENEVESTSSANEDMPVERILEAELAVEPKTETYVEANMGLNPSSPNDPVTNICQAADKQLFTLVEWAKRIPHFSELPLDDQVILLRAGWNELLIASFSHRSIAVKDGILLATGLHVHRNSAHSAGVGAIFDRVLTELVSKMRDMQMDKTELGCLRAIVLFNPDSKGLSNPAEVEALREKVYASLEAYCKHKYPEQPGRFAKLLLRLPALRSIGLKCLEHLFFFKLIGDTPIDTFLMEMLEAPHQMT

CCO[Si](OCC)(OCC)c1ccccc1
inactive: outcome [1] | outcome [2] | outcome [3] | outcome [4] | Potency [5] | outcome [6] | Potency [7] | Potency [8]

CCCCCCCCCC[N+](C)(C)[O-]
inactive: outcome [1] | outcome [2] | outcome [3] | Potency [5] | outcome [9] | outcome [6] | Potency [7] | Potency [8]

COc1ccnc(CS(=O)c2nc3cc(OC(F)F)ccc3[nH]2)c1OC (stereo not given)
inactive: outcome [2] | outcome [3] | outcome [10] | outcome [6] | Potency [7] | Potency [8]

C[N+](C)(C)CCCCCCCCCC[N+](C)(C)C
inactive: outcome [1] | outcome [2] | outcome [3] | outcome [4] | outcome [9] | outcome [6] | Potency [8]

Cc1nc2ccc(CN(C)c3ccc(C(=O)N[C@@H](CCC(=O)O)C(=O)O)s3)cc2c(=O)[nH]1
inactive: outcome [1] | outcome [2] | outcome [3] | outcome [4] | Potency [5] | outcome [6] | Potency [7] | Potency [8]

CCOC(=O)c1cnc2c(cnn2CC)c1NN=C(C)C
inactive: outcome [1] | outcome [2] | outcome [3] | outcome [4] | Potency [5] | outcome [6] | Potency [7] | Potency [8]

CCCOC(=O)CC
inactive: outcome [1] | outcome [2] | outcome [3] | outcome [4] | outcome [9] | outcome [6] | Potency [7] | Potency [8]

NC(N)=NCCN1CCCCCCC1
inactive: viability change, negative = cytotoxic [1] -3.67% [at 0.628 µM] | activity, negative = cytotoxic [2] -1.12% [at 0.628 µM] | activation [3] 2.69% [at 0.628 µM] | activity, negative = cytotoxicity [4] 6.85% [at 0.349 µM] | activity change, negative = inhibition [5] 36.3% [at 0.35 µM] | activation [6] -7.76% [at 0.29 µM] | activation [7] 1.89% [at 0.29 µM]

CC(C#N)(CCC(=O)O)N=NC(C)(C#N)CCC(=O)O (stereo not given)
inactive: outcome [1] | outcome [2] | outcome [3] | outcome [4] | outcome [9] | outcome [6] | Potency [7]

CNCC(O)c1ccc(O)c(O)c1 (stereo not given)
inactive: outcome [1] | outcome [2] | outcome [3] | outcome [10] | outcome [6] | Potency [7]

CCCCc1nc(Cl)c(CO)n1Cc1ccc(-c2ccccc2-c2nn[nH]n2)cc1
inactive: outcome [1] | outcome [2] | outcome [3] | outcome [4] | Potency [5] | outcome [9] | outcome [6] | Potency [7]

C[N+](C)(CCOc1ccccc1)Cc1cccs1
inactive: outcome [1] | outcome [2] | outcome [3] | outcome [4] | outcome [9] | outcome [6] | Potency [7]

CN(C)C(=O)Oc1ccc[n+](C)c1
inactive: outcome [1] | outcome [2] | outcome [3] | outcome [6] | Potency [7] | Potency [8]

CC(=O)N[C@H]1[C@H]([C@H](O)[C@H](O)CO)OC(C(=O)O)=C[C@@H]1N=C(N)N
inactive: outcome [2] | outcome [3] | Potency [5] | outcome [9] | outcome [6] | Potency [7] | Potency [8]

C=C(C)C(=O)OCCOCCOCCOCCOC(=O)C(=C)C
inactive: outcome [1] | outcome [2] | outcome [3] | outcome [4] | Potency [5] | outcome [9] | outcome [6] | Potency [7] | Potency [8]

CC(N)C12CC3CC(CC(C3)C1)C2 (stereo not given)
inactive: outcome [1] | outcome [2] | outcome [3] | outcome [4] | Potency [5] | outcome [9] | outcome [6] | Potency [7] | Potency [8]

COc1cc(C(=O)NCc2ccc(OCCN(C)C)cc2)cc(OC)c1OC
inactive: outcome [2] | outcome [3] | Potency [5] | outcome [9] | outcome [6] | Potency [7] | Potency [8]

CNC(=O)Nc1ccc(Cl)c(Cl)c1
inactive: outcome [1] | outcome [2] | outcome [10] | outcome [4] | Potency [5] | outcome [9] | outcome [6] | Potency [8]

C=CCCCCCCCCC(=O)OCC
inactive: outcome [1] | outcome [2] | outcome [4] | Potency [5] | outcome [9] | outcome [6] | Potency [7] | Potency [8]

C[N+]1(C)[C@@H]2CC(OC(=O)[C@H](CO)c3ccccc3)C[C@H]1[C@@H]1O[C@@H]12 (stereo not given in full)
inactive: outcome [2] | outcome [10] | outcome [4] | Potency [5] | outcome [9] | outcome [6] | Potency [7] | Potency [8]

CN(C)C(=O)Oc1cccc([N+](C)(C)C)c1
inactive: outcome [1] | outcome [2] | outcome [10] | outcome [4] | Potency [5] | outcome [9] | outcome [6] | Potency [7] | Potency [8]

CN1CCC(=C2c3ccccc3CCc3cccnc32)CC1
inactive: outcome [2] | outcome [10] | outcome [4] | Potency [5] | outcome [6] | Potency [7] | Potency [8]

NS(=O)(=O)Cc1noc2ccccc12
inactive: outcome [1] | outcome [2] | outcome [10] | outcome [4] | Potency [5] | outcome [9] | outcome [6] | Potency [7] | Potency [8]

NC(=O)N1c2ccccc2CC(=O)c2ccccc21
inactive: outcome [1] | outcome [2] | outcome [10] | outcome [4] | Potency [5] | outcome [9] | outcome [6] | Potency [7] | Potency [8]

Cc1cc(C)c(N=Nc2c(O)c(S(=O)(=O)O)cc3cc(S(=O)(=O)O)ccc23)cc1C
inactive: activity, negative = cytotoxic [2] -2.06% [at 6.95 µM] | activity change, negative = cytotoxicity [10] 9.59% [at 6.95 µM] | activity, negative = cytotoxicity [4] -7.94% [at 8.39 µM] | activity change, negative = inhibition [5] -3.58% [at 8.39 µM] | viability change, negative = cytotoxic [9] -9.8% [at 6.97 µM] | activation [6] 6% [at 6.97 µM] | activation [7] 2.6% [at 6.98 µM] | activity change, negative = cytotoxicity [8] -2.64% [at 6.97 µM]

C[N+]1(C)CCCC(OC(=O)C(O)(c2ccccc2)c2ccccc2)C1 (stereo not given)
inactive: outcome [1] | outcome [2] | outcome [10] | outcome [4] | Potency [5] | outcome [9] | outcome [6] | Potency [7] | Potency [8]

CCCCCCCCN1CCCC1=O
inactive: outcome [2] | outcome [10] | outcome [4] | outcome [9] | outcome [6] | Potency [7]

NC(=O)N[C@@H](CCC(=O)O)C(=O)O
inactive: outcome [1] | outcome [2] | outcome [10] | outcome [4] | Potency [5] | outcome [6] | Potency [7] | Potency [8]
